The values that follow come from PubChem BioAssay (NCATS).

Results filed as inconclusive are left out. A number with no mark means an inactive call. Active and inactive are the calls of the source. Calls come from the whole dose curve; as a rule, active = well fitted curve in the direction sought with a large enough effect; inconclusive = small, poorly fitted or top-dose-only effect, or another doubt; inactive = no such curve, though single readings can be large; an effect the other way counts as inactive or inconclusive.

The nature of experiment [1]: P-glycoprotein substrates identified in KB-8-5-11 adenocarcinoma cell line, qHTS therapeutic library screen (AID 1346987). For activity change, negative = cytotoxicity: series mostly up to about 44 µM. Note: nearly all actives have a fitted effect of over 65% in size. Summed up:
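KB-8-5-11, a colchicine-selected P-gp-overexpressing KB-3-1 subline, was grown without colchicine for the assay. Cells were seeded at 500 cells/well, dosed in concentration-response and incubated 72 h at 37 degree C, 5% CO2. Viability was read by CellTiter-Glo luminescence.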

For experiment [2], the system named is Zika virus NS2B-NS3 protease (unlinked complex). Nature of the experiment: Primary screen GU Rhodamine qHTS for Zika virus inhibitors: Unlinked NS2B-NS3 protease assay (AID 1347159). Note: nearly all actives have a fitted effect of over 60% in size. Note: potency is the fitted concentration of half-maximal effect. Summed up: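 Noncovalent NS2B hydrophilic domain–NS3 protease domain complex (25 nM) preincubated 15 min at room temperature with compounds (up to 114 microM) in 10 mM Tris-HCl pH 8.0, 0.01% Tween 20; 1.5 microM Rhodamine110 substrate added, fluorescence change over 15 min fitted to Hill equation.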

The test system of experiment [3] is Zika virus NS2B-NS3 protease (linked construct). Kind of experiment: Primary screen NINDS Rhodamine qHTS for Zika virus inhibitors (AID 1347160). Note: nearly all actives have a fitted effect of over 55% in size. Summed up:
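Purified linked NS2B-NS3 protease (NS2B hydrophilic domain joined to NS3 protease by flexible linker), 25 nM in 10 mM Tris-HCl pH 8.0, 0.01% Tween 20. Compounds titrated, 15 min preincubation at room temperature; 1.5 microM Rhodamine110 substrate, FITC fluorescence change over 15 min.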
(In general: qHTS replaces the single test concentration by a dilution series.)
% is set by controls: 0 for no effect and ±100 for the full control effect.

In the case of `C=C(COC(=O)C(C)C)C1Oc2cc(C(C)=O)ccc2C1OC(=O)C(C)C` (stereo not drawn), the Potency result in experiment [1], in experiment [2] and in experiment [3] was “inactive” in each case.

In the case of `COc1cc(/C=C/C(=O)O)ccc1O[C@@H]1O[C@H](CO)[C@@H](O)[C@H](O)[C@H]1O[C@@H]1OC[C@](O)(CO)[C@H]1O`, the Potency entry in experiment [1], in experiment [2] and in experiment [3] was “inactive” each time.

With `CC(C)[C@](O)(c1ccc2cc(OC(F)F)c(OC(F)F)cc2c1)c1cn[nH]n1`, the Potency entry in experiment [1], in experiment [2] and in experiment [3] was “inactive” each time.

For `C/C=C(\C)C(=O)OC1C(C)C2(O)C3C=C(C)C(=O)C3CC(CO)=CC2C2C(C)(C)C12OC(C)=O` (stereo not drawn), the Potency entry in experiment [1], in experiment [2] and in experiment [3] was “inactive” each time.

Regarding `COc1ccccc1CN[C@H]1CCCN[C@H]1c1ccccc1`, the Potency result in experiment [1], in experiment [2] and in experiment [3] was “inactive” throughout.

As for `CC1C2=CC(=O)OC2(O)CC2C1C(O)CC1C(C)(CO)CCCC21C` (stereo not drawn), the Potency entry in experiment [1], in experiment [2] and in experiment [3] was “inactive” each time.

As to `CC1(C)CC[C@]2(C(=O)O)CC[C@]3(C)C(=CCC4[C@@]5(C)C[C@@H](O)[C@H](O)[C@](C)(CO)C5CC[C@]43C)[C@@H]2[C@@H]1O` (stereo partly drawn), the Potency result in experiment [1], in experiment [2] and in experiment [3] was “inactive” in each case.

For the compound `C=C1C(OC(C)=O)[C@@]23CCC4[C@](C)(C(=O)O)CCC[C@@]4(C)[C@]2(O)CC[C@H]1C3` (stereo partly drawn), the Potency result in experiment [1], in experiment [2] and in experiment [3] was “inactive” in each case.

`COc1ccc(-n2c(SCC#N)nc3sc4c(c3c2=O)CCCC4)cc1`: the Potency entry in experiment [1], in experiment [2] and in experiment [3] was “inactive” each time.

In the case of `Cc1cccc(NC(=O)CN2CCC(c3ccccn3)CC2)c1`, the Potency result in experiment [1], in experiment [2] and in experiment [3] was “inactive” throughout.

Take `Fc1cccc(CN(C2=NCCN2)c2c(Cl)cccc2Cl)c1`: the Potency result in experiment [1], in experiment [2] and in experiment [3] was “inactive” in each case.

On to `Cc1cc(CNC(=O)c2cc(C(=O)NCc3ccc(F)c(C)c3)ncn2)ccc1F`, for which the Potency entry in experiment [1], in experiment [2] and in experiment [3] was “inactive” in each case.

For `C/C(=C\CCC(C)C1CC(O)C2(C)C3CCC4C(C)(C)C(OC5OCC(O)C(O)C5O)CCC45CC35CC(O)C12C)C(=O)O` (stereo not drawn), the Potency result in experiment [1], in experiment [2] and in experiment [3] was “inactive” each time.

Regarding `C=C1C(OC(C)=O)C(=O)C2C(C)(C)C(O)CCC2(C)C1CC(OC(C)=O)/C(C)=C/COC(C)=O` (stereo not drawn), the Potency result in experiment [1], in experiment [2] and in experiment [3] was “inactive” throughout.

Take `COc1cc(O)c2c(c1Cl)CC(C)OC2=O` (stereo not drawn): the Potency result in experiment [1], in experiment [2] and in experiment [3] was “inactive” in each case.

Take `On1ncc(C2CCNCC2)c1-c1cccc(-c2ccccc2)c1`: the Potency result in experiment [1], in experiment [2] and in experiment [3] was “inactive” throughout.

For the compound `OC[C@@]1(O)CO[C@@H](OC[C@H]2O[C@@H](Oc3ccccc3)[C@H](O)[C@@H](O)[C@@H]2O)[C@@H]1O`, the Potency entry in experiment [1], in experiment [2] and in experiment [3] was “inactive” in each case.

As for `CC(=O)N[C@H]1[C@H](O[C@H]2CC[C@]3(C)C4CC=C5[C@@H]6CC(C)(C)CC[C@]6(C(=O)O)[C@H](O)C[C@@]5(C)[C@]4(C)CC[C@H]3C2(C)C)O[C@H](CO)[C@@H](O)[C@@H]1O` (stereo partly drawn), the Potency result in experiment [1], in experiment [2] and in experiment [3] was “inactive” each time.

As for `CN(C)C(=O)C(O)C(Cc1ccccc1)NC(=O)c1cc2cc(Cl)ccc2[nH]1` (stereo not drawn), the Potency entry in experiment [1], in experiment [2] and in experiment [3] was “inactive” in each case.

On to `COC(=O)[C@@H](NC(=O)[C@H](CC(C)C)NC(=O)N(Cc1ccccc1)C[C@@H](O)[C@H](Cc1ccccc1)NC(=O)OC(C)(C)C)C(C)C`, for which the activity change, negative = cytotoxicity in experiment [1] is -2.72% [at 9.29 µM]. The activity change, negative = inhibition in experiment [2] is 14.8% [at 19.1 µM]. Moreover, in experiment [3], the Potency entry is “inactive”.

With `CC1(C)CC[C@]2(C(=O)O[C@@H]3O[C@H](CO)[C@@H](O)[C@H](O)[C@H]3O)CC[C@]3(C)C(=CCC4[C@@]5(C)CC[C@H](O[C@@H]6O[C@H](C(=O)O)[C@@H](O[C@@H]7O[C@H](CO)[C@@H](O)[C@H](O)[C@H]7O)[C@H](O)[C@H]6O)C(C)(C)C5CC[C@]43C)C2C1` (stereo partly drawn), in experiment [1], the outcome was “inactive [at 9.29 µM]”. The Potency result in experiment [2] and in experiment [3] was “inactive” throughout.

In the case of `CC(=O)OC1(C)CC(O)C2(O)C=COC(OC3OC(CO)C(O)C(O)C3O)C12` (stereo not drawn), the Potency entry in experiment [1], in experiment [2] and in experiment [3] was “inactive” throughout.

For the compound `COc1ccc(C2COc3cc(O)ccc3C2)c(O)c1OC` (stereo not drawn), the Potency result in experiment [1], in experiment [2] and in experiment [3] was “inactive” each time.

Consider `C[C@H]1[C@@H](O)[C@H](O)C2[C@]3(C)C([C@@H](O)[C@H]4OC(=O)[C@@H]1[C@@]24C)[C@](C)(O)C=C[C@H]3O[C@@H]1O[C@H](CO)[C@@H](O)[C@H](O)[C@H]1O` (stereo partly drawn), for which the Potency result in experiment [1], in experiment [2] and in experiment [3] was “inactive” throughout.

As to `C/C=C(/C)C(=O)O[C@H]1C[C@]2(C)O[C@@H]2[C@@H](OC(C)=O)[C@@]2(C)CC[C@@](O)(C(C)C)[C@H]12`, the Potency entry in experiment [1], in experiment [2] and in experiment [3] was “inactive” throughout.

For `COC(=O)C1C(O)CCC2CN3CCc4c([nH]c5ccccc45)C3CC21` (stereo not drawn), the Potency entry in experiment [1] and in experiment [3] was “inactive” each time. For the same compound, in experiment [2], the Potency is 12.6 µM (active).
